Laboratory results: PubChem BioAssay AID1051 (The Scripps Research Institute Molecular Screening Center, 2008)
The campaign covered roughly 99,000 compounds. About 340 (0.34%) were called active. No stated cut-off is given here; in the data, active means TR-FRET ratio above about 2300; inactive means the rest. The sample as a whole holds a higher share of actives than the screen did.

Assay: TR-FRET detection interference compounds, primary screen, artefact control for PPARgamma SRC-1 recruitment agonists, biochemical, TR-FRET emission ratio (AID 1051)
Conditions: TR-FRET detection artefact counter-screen, at 8 µM, hits give high values
For `COc1cc(-n2c(=S)[nH]c3ccc(C)cc3c2=O)c(Cl)cc1Cl`, the TR-FRET ratio was 2560 (active).
For `COc1ccc(C2N3CC(C)(C)CN23)cc1` (stereo not given), the TR-FRET ratio was 1740 (inactive).
In the case of `CCOP(=O)(OCC)C(NC(=O)c1ccc(C)cc1)C(Cl)(Cl)Cl` (stereo not given), the TR-FRET ratio is reported as 1720 (inactive).
For `O=C1N=c2ccccc2=C/C1=C\c1c(O)[nH]c(=S)[nH]c1=O`, the TR-FRET ratio was 1870 (inactive).
In the case of `OCC#CC[N+]1(CC#Cc2ccccc2)CCCC1`, the TR-FRET ratio is reported as 1790 (inactive).
